# Inconclusive results are not listed. The source made the active and inactive calls.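 The calls were made as follows, unless noted: active = normalized viability below 100% at a tested concentration; inactive = the rest.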
# How the values were obtained:
# [1] = growth inhibition of DIPG glioma cells, dose response, cell-based, SU-DIPG-XVII, MIPE5.0, CellTiter-Glo, qHTS (AID 1347060; cut-off not given, nearly all actives have AC50 up to about 26 µM;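 as to AC50: cells exposed to compound for 48 hours before viability readout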); settings: SU-DIPG-XVII viability, CellTiter-Glo ATP luminescence
# [2] = growth inhibition of DIPG glioma cells, dose response, cell-based, SU-DIPG-XIII, MIPE4.0, CellTiter-Glo, qHTS (AID 1347061; cut-off not given, nearly all actives have AC50 up to about 37 µM;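 also: cells exposed to compound for 48 hours before readout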); settings: SU-DIPG-XIII viability, CellTiter-Glo ATP luminescence
# [3] = growth inhibition of DIPG glioma cells, dose response, cell-based, SU-DIPG-IV, MIPE4.0, CellTiter-Glo, qHTS (AID 1347063; cut-off not given, nearly all actives have AC50 up to about 30 µM;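 also: compound exposure lasted 48 hours before the viability readout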); settings: SU-DIPG-IV viability, CellTiter-Glo ATP luminescence
# [4] = viability loss in pontine glioma line – cell-based, SU-DIPG-XXV, MIPE5.0, CellTiter-Glo, qHTS, dose response (AID 1347065; cut-off not given, nearly all actives have AC50 up to about 26 µM;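 also: cells exposed to compound for 48 hours before ATP readout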); settings: CellTiter-Glo ATP luminescence
# [5] = JHH-DIPG-1 glioma cell viability, MIPE5.0 library, CellTiter-Glo luminescence, qHTS (AID 1347067; cut-off not given, nearly all actives have AC50 up to about 26 µM;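 also: cells exposed to compound for 48 hours before readout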); settings: JHH-DIPG-1 glioma viability, CellTiter-Glo ATP luminescence
# [6] = sensitizers of A549 cells to miR-34 induction, primary screen, imaging, A549 dox-inducible miR-34, nuclei and caspase counts (AID 1347080;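 active = compounds whose cell count with miR-34 switched on is under 0.7 times the count with it off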); settings: A549 miR-34 inducible, Hoechst nuclei count, 48 h
# [7] = modifiers of HSF1 nuclear foci, imaging, Selleck Cancer Library (AID 1347162; in the data active = plate-normalised HSF1 focus index below about 0.46); settings: human cells, at 10 µM; SSMD: measured here: HSF1 foci SSMD mean; cell count: measured here: cell number; plate-normalised HSF1 focus index: stronger effect = lower value
# [8] = survival rescue of mitochondrial mutant cells in low glucose, primary screen, MELAS cybrids, Rieske KO mouse fibroblasts, CellTiter-Glo (AID 1508586;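 active = mean z-score across replicates of 1.96 or higher in either the MELAS or the Rieske mutant cell line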;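 also: z relative to plate mean and SD of compound and empty wells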)
# [9] = ovarian cancer cell viability with rucaparib, profiling panel, oncology-focused library, rucaparib conditional (AID 1508598); settings: patient-derived ovarian cancer cells, CellTiter-Glo viability, 144 h, stronger effect = lower value
# [10] = growth inhibition of DIPG glioma cells, dose response, cell-based, SU-DIPG-XIII, MIPE5.0, CellTiter-Glo, qHTS (AID 1347064; cut-off not given, nearly all actives have AC50 up to about 23 µM); settings: SU-DIPG-XIII viability, CellTiter-Glo ATP luminescence
# [11] = SU-DIPG-VI glioma cell viability, MIPE4.0 library, CellTiter-Glo luminescence, qHTS (AID 1347066; cut-off not given, nearly all actives have AC50 up to about 30 µM;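 also: cells exposed to compound for 48 hours before readout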); settings: CellTiter-Glo ATP luminescence
# [12] = SU-DIPG-XXV glioma cell viability, MIPE5.0 library, qHTS (AID 1347068; cut-off not given, nearly all actives have IC50 up to about 30 µM)
structure (smiles),measurement,setting,value
Cc1cn(-c2cc(NC(=O)c3ccc(C)c(Nc4nccc(-c5cccnc5)n4)c3)cc(C(F)(F)F)c2)cn1,AC50,[1],10.5 µM (active)
same,outcome,[2],inactive
same,AC50,[3],8.33 µM (active)
same,AC50,[4],10.5 µM (active)
same,AC50,[5],11.8 µM (active)
same,fold change,"[6]; stronger effect = lower value, cell number ratio, induced over uninduced",0.874 (inactive)
same,fold change,[6]; measured here: relative caspase fold change +Dox/-Dox,0.941
same,cell count,"[6]; measured here: total cells with miR-34 induction, stronger effect = lower value",1260
same,cell count,[6]; measured here: total cells without miR-34 induction,1440
same,SSMD,[7],0.723
same,cell count,[7],7680
same,plate-normalised HSF1 focus index,[7],1.05 (inactive)
same,z-score,"[8]; MELAS cybrid survival, CellTiter-Glo 48 h, stronger effect = higher value",3.41 (active)
same,z-score,"[8]; Rieske KO mouse fibroblast survival, CellTiter-Glo 72 h",-0.657
same,viability,"[9]; at 0.000305 µM, OCI-C5x cells, with rucaparib 10 µM, 100% = cells with rucaparib alone",106% (inactive)
same,viability,"[9]; at 0.000305 µM, OCI-C5x cells, without rucaparib",116% (inactive)
same,viability,"[9]; at 0.000305 µM, OCI-P5x cells, with rucaparib 20 µM, 100% = cells with rucaparib alone",103% (inactive)
same,viability,"[9]; at 0.000305 µM, OCI-P5x cells, without rucaparib",105% (inactive)
same,viability,"[9]; at 0.00122 µM, OCI-C5x cells, with rucaparib 10 µM, 100% = cells with rucaparib alone",108% (inactive)
same,viability,"[9]; at 0.00122 µM, OCI-C5x cells, without rucaparib",117% (inactive)
same,viability,"[9]; at 0.00122 µM, OCI-P5x cells, with rucaparib 20 µM, 100% = cells with rucaparib alone",100% (inactive)
same,viability,"[9]; at 0.00122 µM, OCI-P5x cells, without rucaparib",101% (inactive)
same,viability,"[9]; at 0.00488 µM, OCI-C5x cells, with rucaparib 10 µM, 100% = cells with rucaparib alone",109% (inactive)
same,viability,"[9]; at 0.00488 µM, OCI-C5x cells, without rucaparib",116% (inactive)
same,viability,"[9]; at 0.00488 µM, OCI-P5x cells, with rucaparib 20 µM, 100% = cells with rucaparib alone",103% (inactive)
same,viability,"[9]; at 0.00488 µM, OCI-P5x cells, without rucaparib",98.8% (active)
same,viability,"[9]; at 0.0195 µM, OCI-C5x cells, with rucaparib 10 µM, 100% = cells with rucaparib alone",105% (inactive)
same,viability,"[9]; at 0.0195 µM, OCI-C5x cells, without rucaparib",127% (inactive)
same,viability,"[9]; at 0.0195 µM, OCI-P5x cells, with rucaparib 20 µM, 100% = cells with rucaparib alone",102% (inactive)
same,viability,"[9]; at 0.0195 µM, OCI-P5x cells, without rucaparib",91.4% (active)
same,viability,"[9]; at 0.0781 µM, OCI-C5x cells, with rucaparib 10 µM, 100% = cells with rucaparib alone",117% (inactive)
same,viability,"[9]; at 0.0781 µM, OCI-C5x cells, without rucaparib",116% (inactive)
same,viability,"[9]; at 0.0781 µM, OCI-P5x cells, with rucaparib 20 µM, 100% = cells with rucaparib alone",98.7% (active)
same,viability,"[9]; at 0.0781 µM, OCI-P5x cells, without rucaparib",104% (inactive)
same,viability,"[9]; at 0.313 µM, OCI-C5x cells, with rucaparib 10 µM, 100% = cells with rucaparib alone",107% (inactive)
same,viability,"[9]; at 0.313 µM, OCI-C5x cells, without rucaparib",118% (inactive)
same,viability,"[9]; at 0.313 µM, OCI-P5x cells, with rucaparib 20 µM, 100% = cells with rucaparib alone",116% (inactive)
same,viability,"[9]; at 0.313 µM, OCI-P5x cells, without rucaparib",103% (inactive)
same,viability,"[9]; at 1.25 µM, OCI-C5x cells, with rucaparib 10 µM, 100% = cells with rucaparib alone",127% (inactive)
same,viability,"[9]; at 1.25 µM, OCI-C5x cells, without rucaparib",117% (inactive)
same,viability,"[9]; at 1.25 µM, OCI-P5x cells, with rucaparib 20 µM, 100% = cells with rucaparib alone",97.7% (active)
same,viability,"[9]; at 1.25 µM, OCI-P5x cells, without rucaparib",91.7% (active)
same,viability,"[9]; at 5 µM, OCI-C5x cells, with rucaparib 10 µM, 100% = cells with rucaparib alone",139% (inactive)
same,viability,"[9]; at 5 µM, OCI-C5x cells, without rucaparib",116% (inactive)
same,viability,"[9]; at 5 µM, OCI-P5x cells, with rucaparib 20 µM, 100% = cells with rucaparib alone",68% (active)
same,viability,"[9]; at 5 µM, OCI-P5x cells, without rucaparib",30.3% (active)
CO[C@H]1C[C@@H]2CC[C@@H](C)[C@@](O)(O2)C(=O)C(=O)N2CCCC[C@H]2C(=O)O[C@H]([C@H](C)C[C@@H]2CC[C@@H](OP(C)(C)=O)[C@H](OC)C2)CC(=O)[C@H](C)/C=C(\C)[C@@H](O)[C@@H](OC)C(=O)[C@H](C)C[C@H](C)/C=C/C=C/C=C/1C,AC50,[1],18.6 µM (active)
same,outcome,[2],inactive
same,AC50,[3],23.5 µM (active)
same,AC50,[4],16.6 µM (active)
same,AC50,[5],20.9 µM (active)
O=C(Nc1ccc(Oc2ccnc3[nH]ccc23)c(F)c1)c1cccn(-c2ccc(F)cc2)c1=O,outcome,[1],inactive
same,outcome,[2],inactive
same,outcome,[10],inactive
same,outcome,[4],inactive
same,outcome,[11],inactive
same,outcome,[5],inactive
same,outcome,[12],inactive
NC1=N[C@@]2(c3cc(NC(=O)c4ccc(F)cn4)ccc3F)COC[C@H]2CS1,outcome,[1],inactive
same,outcome,[2],inactive
same,outcome,[4],inactive
same,outcome,[11],inactive
same,outcome,[5],inactive
same,outcome,[12],inactive
